# Test results published in PubChem BioAssay (EPA / NIEHS).
# Calls of active or inactive are those of the source. Rule for the calls: active = hit-call score of the fitted dose curve at least 0.9, where 1 is the maximum; inactive = score below 0.9.
# What was measured:
# [1] = ATG_GLI_CIS: Attagene CIS-FACTORIAL HepG2 Assay for human Zinc Finger Protein GLI1 (AID 2282945); conditions: HepG2, Attagene cis-factorial reporter mRNA, GLI element; actives raise or lower the signal
# In short: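 HepG2 cells transiently transfected with cis-promoter multiplexed reporter units report endogenous transcription factor activity. After 24 h chemical exposure, reporter mRNA was quantified by RT-PCR, 6-FAM labelling, HpaI digestion and capillary electrophoresis, with bidirectional fitting against DMSO.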
# [2] = ATG_GRE_CIS: Attagene CIS-FACTORIAL HepG2 Assay for human Glucocorticoid Response Elements (GRE) (AID 2282947); conditions: HepG2 GRE cis-reporter, Attagene multiplex mRNA; actives raise or lower the signal
# In short: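 HepG2, transient cis-reporter transfection, 24 h. Reporter mRNA: RT-PCR then CE, fluorescence. Fit both directions vs DMSO.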
# [3] = ATG_ISRE_CIS: Attagene CIS-FACTORIAL HepG2 Assay for human Interferon Regulatory Factor 1 (IRF1) binding to an Interferon-Stimulated Response Element (ISRE) (AID 2282948); conditions: HepG2 ISRE cis-reporter (Attagene), mRNA transcription readout; actives raise or lower the signal
# In short: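 Multiplexed mRNA reporter readout in human liver HepG2 cells: cis-element-driven reporters transfected, compound added for 24 h, transcripts amplified, fluorescently labelled and sized by capillary electrophoresis; curve fitting bidirectional against DMSO.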
# [4] = ATG_M_06_CIS: Attagene CIS-FACTORIAL HepG2 Assay for M06 Transcription Factor (Internal Marker) (AID 2282950); conditions: HepG2 Attagene CIS-FACTORIAL M06 internal marker reporter; actives raise or lower the signal
# In short: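 HepG2 cells transiently transfected with cis-regulated multiple reporter transcription units were exposed to chemical for 24 h; reporter mRNA was quantified by RT-PCR, 6-FAM primer labelling, HpaI digestion and capillary electrophoresis, fitted bidirectionally against DMSO.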
# [5] = target: Hepatocyte nuclear factor 6 (Homo sapiens) (UniProt Q9UBC0); test: ATG_HNF6_CIS: Attagene CIS-FACTORIAL HepG2 Assay for human Hepatocyte Nuclear Factor 6 (HNF6) (AID 2282952); conditions: HepG2 Attagene cis-factorial HNF6 reporter transcription; actives raise or lower the signal
# Chain of Hepatocyte nuclear factor 6 (Homo sapiens) (Q9UBC0 whole entry, looked up, the tested form may be a part): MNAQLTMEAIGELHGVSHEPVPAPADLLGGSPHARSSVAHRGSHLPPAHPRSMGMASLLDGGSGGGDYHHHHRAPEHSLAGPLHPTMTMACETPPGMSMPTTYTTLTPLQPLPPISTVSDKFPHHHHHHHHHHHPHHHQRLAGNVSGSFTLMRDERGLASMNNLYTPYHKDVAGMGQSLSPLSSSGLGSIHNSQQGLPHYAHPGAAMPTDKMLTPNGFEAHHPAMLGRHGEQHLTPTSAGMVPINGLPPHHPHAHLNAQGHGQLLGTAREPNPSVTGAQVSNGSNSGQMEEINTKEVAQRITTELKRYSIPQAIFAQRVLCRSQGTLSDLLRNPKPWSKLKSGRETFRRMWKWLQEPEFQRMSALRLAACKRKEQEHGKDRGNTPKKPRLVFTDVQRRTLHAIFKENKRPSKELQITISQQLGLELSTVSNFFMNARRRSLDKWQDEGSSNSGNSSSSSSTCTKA
# In short: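 Twenty-four-hour chemical treatment of reporter-transfected HepG2 cells precedes RNA isolation, DNase-treated reverse transcription and PCR of reporter sequences. Labelled fragments are sized by capillary electrophoresis and fitted bidirectionally versus DMSO.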
# [6] = target: Heat shock factor protein 1 (Homo sapiens) (UniProt Q00613); test: ATG_HSE_CIS: Attagene CIS-FACTORIAL HepG2 Assay for human Heat Shock Transcription Factor 1 (HSE) (AID 2282953); conditions: HepG2 HSE cis-reporter, Attagene RNA transcription; actives raise or lower the signal
# Chain of Heat shock factor protein 1 (Homo sapiens) (Q00613 whole entry, looked up): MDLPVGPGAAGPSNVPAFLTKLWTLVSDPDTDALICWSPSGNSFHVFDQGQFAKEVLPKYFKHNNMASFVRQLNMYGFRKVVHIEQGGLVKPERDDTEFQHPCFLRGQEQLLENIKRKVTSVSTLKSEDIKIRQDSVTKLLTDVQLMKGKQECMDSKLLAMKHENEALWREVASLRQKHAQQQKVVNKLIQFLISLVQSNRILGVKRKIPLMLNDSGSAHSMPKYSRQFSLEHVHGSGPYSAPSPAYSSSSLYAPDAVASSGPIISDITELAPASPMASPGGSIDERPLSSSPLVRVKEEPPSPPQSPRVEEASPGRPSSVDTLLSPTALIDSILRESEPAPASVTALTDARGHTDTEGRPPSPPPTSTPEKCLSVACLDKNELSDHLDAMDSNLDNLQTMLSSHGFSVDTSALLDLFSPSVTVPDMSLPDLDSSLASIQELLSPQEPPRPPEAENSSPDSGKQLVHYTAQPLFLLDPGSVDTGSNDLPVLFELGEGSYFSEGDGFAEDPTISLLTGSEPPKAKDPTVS
# In short: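 HepG2 cells transiently transfected with multiple reporter transcription units under cis-regulatory promoter control, measuring endogenous transcription factor activity. After 24 h chemical exposure, reporter mRNA quantified by RT-PCR, fluorescent labelling, HpaI digestion and capillary electrophoresis; bidirectional fit versus DMSO.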
# [7] = ATG_MRE_CIS: Attagene CIS-FACTORIAL HepG2 Assay for human Metal Responsive Element (MRE) (AID 2282954); conditions: HepG2 MRE cis-reporter transcription, Attagene multiplex; actives raise or lower the signal
# In short: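 Readout: capillary electrophoresis of 6-FAM-labelled, HpaI-digested RT-PCR reporter products. System: HepG2 cells carrying transient multiplexed cis reporters, dosed 24 h. Analysis: bidirectional fit, DMSO baseline.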
# [8] = ATG_PXRE_CIS: Attagene CIS-FACTORIAL HepG2 Assay for human Pregnane X Receptor Element (PXRE) (AID 2282957); conditions: HepG2 Attagene CIS-FACTORIAL PXRE reporter, mRNA; actives raise or lower the signal
# In short: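 Bidirectional activity, baselined to DMSO, derived from reporter mRNA fluorescence (RT-PCR plus capillary electrophoresis) in HepG2 cells bearing cis-promoter reporter units, 24 h exposure.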
# [9] = ATG_PPRE_CIS: Attagene CIS-FACTORIAL HepG2 Assay for human Peroxisome Proliferator-activated Response Element (PPRE) (AID 2282958); conditions: HepG2 PPRE cis-element reporter, Attagene transcription factor profiling; actives raise or lower the signal
# In short: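 DMSO served as negative control and baseline for bidirectional curve fitting. Signal came from PPRE-regulated reporter mRNA in HepG2 cells, measured 24 h post-dosing by RT-PCR, 6-FAM primer extension and capillary electrophoresis.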
# [10] = ATG_RORE_CIS: Attagene CIS-FACTORIAL HepG2 Assay for human RAR-related Orphan Receptor Element (RORE) (AID 2282959); conditions: HepG2 Attagene cis-factorial RORE reporter, mRNA; actives raise or lower the signal
# In short: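 Transfect HepG2 with MRTUs; treat 24 h; extract RNA; RT with oligo(dT); PCR with reporter-specific primers; 6-FAM primer extension; HpaI digest 2 h at 37 C; capillary electrophoresis. Fit vs DMSO, bidirectional.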
# [11] = ATG_Sox_CIS: Attagene CIS-FACTORIAL HepG2 Assay for human SRY-box transcription factor (SOX) (AID 2282960); conditions: HepG2 Attagene cis-factorial SOX reporter, mRNA; actives raise or lower the signal
# In short: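 Fluorescence-labelled cDNA fragments from reporter transcripts, sized by CE, give the signal. Cells: HepG2, transiently transfected with cis-regulated reporter units. Exposure 24 h; DMSO negative control; bidirectional curve fitting.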
# [12] = target: Transcription factor Sp1 (Homo sapiens) (UniProt P08047); test: ATG_Sp1_CIS: Attagene CIS-FACTORIAL HepG2 Assay for human Specificity Protein 1 (Sp1) (AID 2282961); conditions: HepG2 Sp1 cis-reporter transcription, actives raise or lower the signal
# Chain of Transcription factor Sp1 (Homo sapiens) (P08047 whole entry, looked up): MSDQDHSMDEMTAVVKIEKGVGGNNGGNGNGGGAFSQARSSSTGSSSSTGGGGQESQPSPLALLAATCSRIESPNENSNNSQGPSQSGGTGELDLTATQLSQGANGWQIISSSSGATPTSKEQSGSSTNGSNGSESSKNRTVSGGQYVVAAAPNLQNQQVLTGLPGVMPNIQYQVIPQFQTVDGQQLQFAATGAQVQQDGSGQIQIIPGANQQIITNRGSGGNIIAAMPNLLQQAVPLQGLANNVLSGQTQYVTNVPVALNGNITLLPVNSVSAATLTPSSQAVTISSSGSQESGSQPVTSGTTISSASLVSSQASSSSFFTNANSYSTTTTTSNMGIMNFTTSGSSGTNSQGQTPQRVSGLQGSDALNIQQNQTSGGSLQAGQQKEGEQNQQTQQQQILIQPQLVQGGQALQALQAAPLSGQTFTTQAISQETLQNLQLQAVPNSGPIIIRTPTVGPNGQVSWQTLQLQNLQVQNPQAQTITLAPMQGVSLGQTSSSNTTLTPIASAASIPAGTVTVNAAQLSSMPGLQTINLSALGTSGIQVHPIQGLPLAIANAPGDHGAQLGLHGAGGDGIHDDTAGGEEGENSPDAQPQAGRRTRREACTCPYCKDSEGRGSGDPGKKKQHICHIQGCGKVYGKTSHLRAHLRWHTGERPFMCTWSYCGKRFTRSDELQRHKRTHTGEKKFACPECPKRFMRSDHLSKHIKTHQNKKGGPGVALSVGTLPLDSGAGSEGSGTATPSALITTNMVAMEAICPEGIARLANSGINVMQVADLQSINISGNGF
# In short: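 Chemicals are dosed onto HepG2 cells transfected with multiple cis-promoter reporter constructs, and after 24 h reporter RNA is reverse-transcribed, PCR-amplified and resolved by capillary electrophoresis for fluorescence quantitation; activity is scored up or down against DMSO.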
# [13] = ATG_SREBP_CIS: Attagene CIS-FACTORIAL HepG2 Assay for human Sterol Regulatory Element Binding (SREBP) (AID 2282962); conditions: HepG2 Attagene cis-factorial SREBP reporter, mRNA; actives raise or lower the signal
# In short: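 Endogenous factor activity is measured in HepG2 through multiplexed reporter units under cis-element control. Following a 24 h incubation, reporter transcripts are reverse-transcribed, PCR-amplified and sized by capillary electrophoresis; activity is fitted in both directions relative to DMSO.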
# [14] = target: Signal transducer and activator of transcription 3 (Homo sapiens) (UniProt P40763); test: ATG_STAT3_CIS: Attagene CIS-FACTORIAL HepG2 Assay for human Signal Transducer and Activator of Transcription 3 (STAT3) (AID 2282963); conditions: HepG2, Attagene cis-factorial STAT3 reporter transcription; actives raise or lower the signal
# Chain of Signal transducer and activator of transcription 3 (Homo sapiens) (P40763 whole entry, looked up): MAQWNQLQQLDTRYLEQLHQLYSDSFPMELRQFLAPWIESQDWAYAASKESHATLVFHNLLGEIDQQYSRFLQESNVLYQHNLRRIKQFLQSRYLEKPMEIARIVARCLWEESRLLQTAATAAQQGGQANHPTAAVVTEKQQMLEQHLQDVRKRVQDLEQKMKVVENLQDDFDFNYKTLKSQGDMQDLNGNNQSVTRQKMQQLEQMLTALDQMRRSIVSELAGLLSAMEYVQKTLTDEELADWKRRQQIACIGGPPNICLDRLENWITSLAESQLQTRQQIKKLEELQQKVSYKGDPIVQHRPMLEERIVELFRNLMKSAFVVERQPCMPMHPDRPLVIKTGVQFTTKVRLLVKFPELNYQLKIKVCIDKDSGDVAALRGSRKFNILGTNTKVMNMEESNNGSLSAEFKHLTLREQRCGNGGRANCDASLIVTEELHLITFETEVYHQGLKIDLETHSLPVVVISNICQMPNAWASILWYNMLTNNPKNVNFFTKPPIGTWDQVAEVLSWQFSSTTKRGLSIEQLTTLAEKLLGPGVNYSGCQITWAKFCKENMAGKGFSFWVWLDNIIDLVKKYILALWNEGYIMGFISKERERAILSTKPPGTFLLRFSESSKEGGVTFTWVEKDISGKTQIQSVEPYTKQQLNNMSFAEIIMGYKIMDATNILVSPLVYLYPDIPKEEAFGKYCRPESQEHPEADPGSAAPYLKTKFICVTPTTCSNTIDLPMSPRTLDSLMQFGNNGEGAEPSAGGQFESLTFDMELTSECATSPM
# In short: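 Uses human liver HepG2 transiently carrying cis-regulated reporter transcription units. Following 24 h dosing, reporter mRNA induction was detected by RT-PCR and capillary electrophoresis, analysed bidirectionally versus DMSO.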
# [15] = ATG_TA_CIS: Attagene CIS-FACTORIAL HepG2 Assay for human TA Basal Promoter (AID 2282964); conditions: HepG2 Attagene CIS-factorial TA basal promoter reporter; actives raise or lower the signal
# In short: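 HepG2 cells transiently transfected with multiplexed cis-promoter reporter units, dosed 24 h. Reporter mRNA measured by RT-PCR, 6-FAM labelling, HpaI digestion and capillary electrophoresis; bidirectional fit versus DMSO baseline, serving as background control.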
# [16] = ATG_M_32_CIS: Attagene CIS-FACTORIAL HepG2 Assay for M32 Transcription Factor (Internal Marker) (AID 2282949); conditions: HepG2 Attagene cis-factorial M32 reporter, mRNA; actives raise or lower the signal;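 note: background control marker of the multiplexed CIS panel rather than a real target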
# In short: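 Transient MRTU transfection of HepG2; 24 h compound treatment; TriZol RNA, oligo(dT) RT, reporter PCR, 6-FAM primer extension, HpaI cut, CE. Gain/loss of signal vs DMSO.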
# [17] = target: Hypoxia-inducible factor 1-alpha (Homo sapiens) (UniProt Q16665); test: ATG_HIF1a_CIS: Attagene CIS-FACTORIAL HepG2 Assay for human Hypoxia Inducible Factor 1 (HIF1A) (AID 2282951); conditions: HepG2 Attagene cis-factorial HIF1a reporter transcription; actives raise or lower the signal
# Chain of Hypoxia-inducible factor 1-alpha (Homo sapiens) (Q16665 whole entry, looked up): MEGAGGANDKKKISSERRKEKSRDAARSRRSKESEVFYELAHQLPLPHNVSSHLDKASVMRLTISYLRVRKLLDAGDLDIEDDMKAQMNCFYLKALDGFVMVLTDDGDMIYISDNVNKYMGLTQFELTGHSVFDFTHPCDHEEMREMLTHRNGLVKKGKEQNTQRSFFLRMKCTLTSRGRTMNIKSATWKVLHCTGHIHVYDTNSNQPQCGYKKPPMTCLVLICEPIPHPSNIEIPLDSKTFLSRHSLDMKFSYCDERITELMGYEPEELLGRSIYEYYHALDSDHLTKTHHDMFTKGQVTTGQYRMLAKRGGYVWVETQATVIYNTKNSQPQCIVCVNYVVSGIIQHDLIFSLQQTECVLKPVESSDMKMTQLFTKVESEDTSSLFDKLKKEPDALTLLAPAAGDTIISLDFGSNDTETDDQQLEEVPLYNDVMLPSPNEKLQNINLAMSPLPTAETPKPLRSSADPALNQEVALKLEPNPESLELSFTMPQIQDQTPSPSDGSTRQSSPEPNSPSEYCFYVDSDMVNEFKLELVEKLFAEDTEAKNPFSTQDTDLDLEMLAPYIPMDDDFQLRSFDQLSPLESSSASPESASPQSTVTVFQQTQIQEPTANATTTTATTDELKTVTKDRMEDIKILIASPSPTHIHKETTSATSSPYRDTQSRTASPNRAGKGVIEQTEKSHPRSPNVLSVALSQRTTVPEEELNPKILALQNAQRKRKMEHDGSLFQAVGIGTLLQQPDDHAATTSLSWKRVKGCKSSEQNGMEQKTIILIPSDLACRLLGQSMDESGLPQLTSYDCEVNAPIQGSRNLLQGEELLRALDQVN
# In short: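 Cis-element reporter constructs were transiently transfected into HepG2 cells, which were treated for 24 h; reporter RNA was reverse-transcribed, amplified, labelled and resolved by capillary electrophoresis.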
# [18] = ATG_PBREM_CIS: Attagene CIS-FACTORIAL HepG2 Assay for human Phenobarbital-responsive Enhancer Module (PBREM) (AID 2282955); conditions: HepG2 PBREM cis-reporter, Attagene multiplexed transcription; actives raise or lower the signal
# In short: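 Multiplexed cis-reporter readout in human hepatoma HepG2 cells; PBREM-regulated transcript quantified after 24 h exposure by fluorescent RT-PCR fragment analysis. Signal changes up or down fitted relative to DMSO.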
# [19] = target: Paired box protein Pax-6 (Homo sapiens) (UniProt P26367); test: ATG_Pax6_CIS: Attagene CIS-FACTORIAL HepG2 Assay for human Paired Box 6 (PAX6) (AID 2282956); conditions: HepG2 CIS-FACTORIAL PAX6 reporter transcription, RNA readout; actives raise or lower the signal
# Chain of Paired box protein Pax-6 (Homo sapiens) (P26367 whole entry, looked up): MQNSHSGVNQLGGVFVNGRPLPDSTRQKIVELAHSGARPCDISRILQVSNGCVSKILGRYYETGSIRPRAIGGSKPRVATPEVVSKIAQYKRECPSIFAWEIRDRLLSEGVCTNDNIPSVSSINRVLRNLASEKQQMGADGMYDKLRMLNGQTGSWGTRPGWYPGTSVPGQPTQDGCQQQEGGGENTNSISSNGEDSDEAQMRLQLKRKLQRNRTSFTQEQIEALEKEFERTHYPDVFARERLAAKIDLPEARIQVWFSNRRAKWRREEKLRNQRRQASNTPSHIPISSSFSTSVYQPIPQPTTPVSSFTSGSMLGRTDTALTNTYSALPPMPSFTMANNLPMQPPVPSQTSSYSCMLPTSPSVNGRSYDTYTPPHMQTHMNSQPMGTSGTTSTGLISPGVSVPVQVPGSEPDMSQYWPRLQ
# In short: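 Fluorescent RT-PCR products separated by capillary electrophoresis report PAX6-linked promoter mRNA in HepG2 cells 24 h post-dose. Curves fitted bidirectionally, DMSO as negative control.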
smiles,measurement,setting,value
CC(C)(O)CCc1ccccc1,outcome,[1],inactive
same,outcome,[2],inactive
same,outcome,[3],inactive
same,outcome,[4],inactive
same,outcome,[5],inactive
same,outcome,[6],inactive
same,outcome,[7],inactive
same,outcome,[8],inactive
same,outcome,[9],inactive
same,outcome,[10],inactive
same,outcome,[11],inactive
same,outcome,[12],inactive
same,outcome,[13],inactive
same,outcome,[14],inactive
same,outcome,[15],inactive
NNC(=O)OCc1ccccc1,outcome,[1],inactive
same,outcome,[3],inactive
same,outcome,[16],inactive
same,outcome,[4],inactive
same,outcome,[17],inactive
same,outcome,[5],inactive
same,outcome,[6],inactive
same,outcome,[7],inactive
same,outcome,[18],inactive
same,outcome,[19],inactive
same,outcome,[8],inactive
same,outcome,[9],inactive
same,outcome,[10],inactive
same,outcome,[11],inactive
same,outcome,[12],inactive
same,outcome,[13],inactive
same,outcome,[14],inactive
CCC(C)C1CCCCC1=O (stereo not drawn),outcome,[1],inactive
same,outcome,[3],inactive
same,outcome,[16],inactive
same,outcome,[4],inactive
same,outcome,[17],inactive
same,outcome,[5],inactive
same,outcome,[6],inactive
same,outcome,[7],inactive
same,outcome,[18],inactive
same,outcome,[19],inactive
same,outcome,[8],inactive
same,outcome,[9],inactive
same,outcome,[10],inactive
same,outcome,[11],inactive
same,outcome,[12],inactive
same,outcome,[13],inactive
same,outcome,[14],inactive
same,outcome,[15],inactive
CC1(C)CC(N)CC(C)(CN)C1 (stereo not drawn),outcome,[1],inactive
same,outcome,[2],inactive
same,outcome,[3],inactive
same,outcome,[4],inactive
same,outcome,[17],inactive
same,outcome,[5],inactive
same,outcome,[6],inactive
same,outcome,[7],inactive
same,outcome,[19],inactive
same,outcome,[8],inactive
same,outcome,[9],inactive
same,outcome,[10],inactive
same,outcome,[12],inactive
same,outcome,[13],inactive
same,outcome,[14],inactive
CC(=N[Si](C)(C)C)O[Si](C)(C)C,outcome,[1],inactive
same,outcome,[2],inactive
same,outcome,[3],inactive
same,outcome,[5],inactive
same,outcome,[6],inactive
same,outcome,[7],inactive
same,outcome,[18],inactive
same,outcome,[19],inactive
same,outcome,[8],inactive
same,outcome,[9],inactive
same,outcome,[10],inactive
same,outcome,[11],inactive
same,outcome,[12],inactive
same,outcome,[13],inactive
same,outcome,[14],inactive
same,outcome,[15],inactive
CN(C)C(=O)Nc1ccccc1,outcome,[1],inactive
same,outcome,[3],inactive
same,outcome,[16],inactive
same,outcome,[4],inactive
same,outcome,[17],inactive
same,outcome,[5],inactive
same,outcome,[6],inactive
same,outcome,[7],inactive
same,outcome,[18],inactive
same,outcome,[19],inactive
same,AC50,[8],26.5 µM (active)
same,outcome,[9],inactive
same,outcome,[10],inactive
same,outcome,[11],inactive
same,outcome,[12],inactive
same,outcome,[13],inactive
same,outcome,[14],inactive
same,outcome,[15],inactive
COC(=O)C(C)Oc1ccc(Oc2ncc(C(F)(F)F)cc2Cl)cc1 (stereo not drawn),outcome,[1],inactive
same,outcome,[3],inactive
same,outcome,[16],inactive
same,outcome,[4],inactive
same,outcome,[17],inactive
same,outcome,[5],inactive
same,outcome,[6],inactive
same,AC50,[7],100 µM (active)
same,AC50,[18],77.7 µM (active)
same,outcome,[19],inactive
same,AC50,[8],14.1 µM (active)
same,AC50,[9],34.3 µM (active)
same,outcome,[11],inactive
same,outcome,[12],inactive
same,outcome,[13],inactive
same,outcome,[14],inactive
same,outcome,[15],inactive
CC(CO)c1ccccc1 (stereo not drawn),outcome,[1],inactive
same,outcome,[3],inactive
same,outcome,[16],inactive
same,outcome,[4],inactive
same,outcome,[17],inactive
same,outcome,[5],inactive
same,outcome,[6],inactive
same,outcome,[7],inactive
same,outcome,[18],inactive
same,outcome,[19],inactive
same,outcome,[8],inactive
same,outcome,[10],inactive
same,outcome,[11],inactive
same,outcome,[12],inactive
same,outcome,[13],inactive
same,outcome,[14],inactive
same,outcome,[15],inactive
